Screening results from PubChem.
Pol III holo inh: blocks replication by bacterial DNA polymerase III holoenzyme; reconstituted DNA polymerase III holoenzyme replication, biochemical; Potency, µM (doses to about 57.1 µM); actives 0.25% (n = 71,000)
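Reconstituted *E. coli* holoenzyme (0.35 nM Pol III, 1 nM beta, 154 nM SSB, 2 nM primase) was preincubated with compound for 15 min at RT. Synthesis on 1.4 nM ssM13Gori ran 35 min, then was stopped with PicoGreen/EDTA and read as dsDNA fluorescence.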
BRCT PPI green: BRCA1 BRCT-phosphoprotein interaction inhibition | P38398 | BRCA1 BRCT-phosphopeptide binding, green fluorescence polarization | Potency, µM (top dose mostly 76.9 µM), usual class: inhibitors | actives 0.05% (n = 75,000) | AID 875
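Compounds were incubated for 12 min at room temperature with a complex of 100 nM fluorescein-tagged pBACH1 decapeptide and 250 nM His-tagged BRCT protein. Buffer was phosphate pH 7.3 with EDTA, DTT and Tween 20. Disruption of binding lowers the polarization signal.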
15-hLO inh: blocks human 15-lipoxygenase activity; P16050; purified 15hLO-1, xylenol orange hydroperoxide absorbance; Potency, µM (top dose mostly 57.1 µM), usual class: inhibitors; actives 1.4% (n = 74,000); also: nearly all actives have a fitted effect of over 55% in size
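Quantitative HTS in 25 mM Hepes pH 7.5 containing 0.01% Triton X-100: human 15hLO-1 at 40 nM, arachidonic acid at 50 uM, 6 min turnover. Product quantified via ferrous oxidation/xylenol orange, 573:405 nm absorbance ratio.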
BRCT PPI red: BRCT-phosphoprotein interaction inhibition (red fluorophore); P38398; BRCT-phosphopeptide binding, red fluorescence polarization; Potency, µM (doses to about 76.9 µM), most hits filed as inhibitors; actives 0.03% (n = 75,000); AID 892
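Fluorescence polarization: 100 nM His-tagged BRCA1 BRCT with 100 nM TAMRA-labelled phospho-BACH1 decapeptide, phosphate buffer pH 7.3 with 150 mM NaCl, DTT, 0.01% Tween 20; 12 min RT. Binding inhibition seen as FP decrease.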
ALOX15B inhib: inhibitors of human 15-lipoxygenase 2 (ALOX15B); Potency, µM (series often up to 57.1 µM), actives largely listed as inhibitors; purified 15hLO-2, xylenol orange hydroperoxide absorbance; O15296; actives 0.56% (n = 110,000); also: nearly all actives have a fitted effect of over 60% in size
Target sequence (O15296 whole entry, looked up): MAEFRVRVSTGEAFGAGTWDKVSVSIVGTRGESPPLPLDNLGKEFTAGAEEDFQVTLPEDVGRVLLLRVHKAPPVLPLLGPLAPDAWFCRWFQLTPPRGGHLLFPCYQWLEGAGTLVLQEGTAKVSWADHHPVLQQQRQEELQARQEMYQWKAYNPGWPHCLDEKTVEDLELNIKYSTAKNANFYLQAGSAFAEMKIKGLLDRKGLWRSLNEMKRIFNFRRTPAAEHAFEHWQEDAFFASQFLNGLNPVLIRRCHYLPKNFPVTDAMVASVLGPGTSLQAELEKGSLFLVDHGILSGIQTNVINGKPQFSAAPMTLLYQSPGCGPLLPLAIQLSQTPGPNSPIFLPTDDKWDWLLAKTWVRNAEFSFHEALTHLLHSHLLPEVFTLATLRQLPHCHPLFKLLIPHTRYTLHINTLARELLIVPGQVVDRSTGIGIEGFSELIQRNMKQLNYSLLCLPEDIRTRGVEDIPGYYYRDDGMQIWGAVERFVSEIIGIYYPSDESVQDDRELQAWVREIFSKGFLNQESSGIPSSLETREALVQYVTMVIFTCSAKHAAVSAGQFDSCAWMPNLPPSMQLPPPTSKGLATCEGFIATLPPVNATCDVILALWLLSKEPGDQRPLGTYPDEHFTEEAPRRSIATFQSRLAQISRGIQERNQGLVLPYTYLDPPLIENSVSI
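Enzyme 50 nM, AA 45 uM, 25 mM Hepes pH 7.5 + 0.01% Triton X-100; cpd preinc 15 min RT, rxn 90 min RT; stop/detect with 200 uM XO + 300 uM Fe(II) in 50 mM H2SO4, 30 min; A573/A405.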
TsaE inh: displaces an ADP probe from E. coli YjeE (TsaE) | purified YjeE enzyme, qHTS inhibition assay | Potency, µM | actives 0.05% (n = 71,000) | AID 605
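Purified YjeE (10 uM) with BODIPY Texas Red-labeled ADP probe (2 uM); compounds pin-transferred, 15 min at room temperature. Binding inhibition read as decreased fluorescence polarization; ADP titration as control.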
Hits are given with their value; – = inactive; ? = inconclusive; · = not tested or not shown; [ ] = another dose, or the depositor's remark. Only a selection was taken, and hits are over-represented in it overall. Calls follow the shape of the dose curve; as a rule, active = well fitted curve in the direction sought with a large enough effect; inconclusive = small, poorly fitted or top-dose-only effect, or another doubt; inactive = no such curve, though single readings can be large; an effect the other way counts as inactive or inconclusive.

SMILES	Pol III holo inh	BRCT PPI green	15-hLO inh	BRCT PPI red	ALOX15B inhib	TsaE inh
Nc1nc(N)nc(CCCCc2nc(N)nc(N)n2)n1	–[11.4 µM]	·	·	·	·	–
C=C(C)CC1Nc2ccccc2NC1CC(=C)C (stereo not drawn)	–	–	20µM	–	25.1µM	–
COC(=O)c1ccccc1N/C=C1\CCc2c(c(C)nn2-c2ccccn2)C1=O	·	·	·	·	2.51µM	·
COc1ccc2c(c1)c(=O)oc1cc(OCC(=O)NC3CC3)ccc12	15.8µM	–	–	–	–	–
Cc1ccc(Oc2ccc(NC(=O)c3ccco3)cc2)cc1	–	–	?	–	–	–
CN(C)c1ccc(-c2nc(NCc3cccnc3)c3ccccc3n2)cc1	–	–	20µM	–	–	–
NC1=C(O)C(=O)[C@H](c2c[nH]c3ccc(OCc4ccccc4)cc23)O1	–[11.4 µM]	–[15.4 µM]	–[11.4 µM]	–[15.4 µM]	–[11.4 µM]	–
NC(=O)SCC(=O)Nc1ccc2ncccc2c1	–[11.4 µM]	–[15.4 µM]	–[11.4 µM]	–[15.4 µM]	–[11.4 µM]	–
N#CC1=C(N)Oc2cc(O)ccc2C1c1ccncc1 (stereo not drawn)	·	·	·	·	–	·
O[C@@H]1CC[C@H]2Cc3ccccc3N=C21	–	·	·	·	·	–
COc1cc2c3cc1Oc1c(OC)c(OC)cc4c1[C@@H](Cc1ccc(O)c(c1)Oc1ccc(cc1)C[C@@H]3N(C)CC2)CN(C)C4	–[11.4 µM]	–[15.4 µM]	–[11.4 µM]	–[15.4 µM]	–[11.4 µM]	–
CCOC(=O)C1=C(O)c2ccccc2C(=O)/C1=C\c1ccc(CC)cc1	·	·	·	·	10µM	·
c1ccc(-c2onc3cc4c(cc23)OCCO4)cc1	–	–	12.6µM	–	–	–
O=C1CC(N2CCN(C/C=C/c3ccccc3)CC2)C(=O)N1Cc1cccs1 (stereo not drawn)	–	–	–	–	–[2.29 µM]	–
CC(=O)C1=C(C)NC(SCC(=O)c2ccc(F)cc2)=C(C#N)C1c1ccco1 (stereo not drawn)	–	–	20µM	–	–	–
CCCn1c(-c2ccc(F)cc2)nc2c(NCCCN(C)C)nc(C)nc21	–	–	–	–	–	–
CN1CCc2nc(SCCOc3ccccc3)c(C#N)cc2C1	–	–	3.16µM	–	–[2.29 µM]	–
Cc1cc(-c2ccc(N=Nc3cc(S(=O)(=O)O)c4ccccc4c3N)c(C)c2)ccc1N=Nc1cc(S(=O)(=O)O)c2ccccc2c1N	?	–	0.398µM	–	3.16µM	–
N[C@H](CCCC(=O)O)C(=O)O	–	–	–	–	–	–
Cc1cc(=O)c2c(O)c(O)ccc2o1	–	–	?	–	–	–
CC(C)(C)C(=O)[C@H]([C@@H](c1ccccc1)N1CCOCC1)N1CCOCC1	–[11.4 µM]	–[15.4 µM]	–[11.4 µM]	–[15.4 µM]	–[11.4 µM]	–
COc1ccc2nc(N3CCCCC3)c(C#N)cc2c1	–	–	25µM	–	–	–
CC(=O)Oc1cc(-c2coc3cc(OC(C)=O)c(OC(C)=O)c(OC(C)=O)c3c2=O)cc(OC(C)=O)c1OC(C)=O	·	–[3.08 µM]	16µM	–	–	·
Cc1nn2cc(-c3ccc(-c4ccccc4)cc3)nc2s1	–	–	–	–	–	–
COc1ccccc1N1C(=O)CC(Nc2ccc(N3CCOCC3)cc2)C1=O (stereo not drawn)	–	–	13µM	–	–	–
SMILES	Pol III holo inh	BRCT PPI green	15-hLO inh	BRCT PPI red	ALOX15B inhib	TsaE inh
CCN(Cc1ccccc1)C(=O)CCCOc1ccccc1	–[11.4 µM]	–	3.98µM	–	–	–
O=C(NC(=S)Nc1ccccc1N1CCCCC1)c1ccc(-c2cccc([N+](=O)[O-])c2)o1	·	·	·	·	25.1µM	·
CN(C)c1ccc(-c2nc(N(C)Cc3ccco3)c3ccccc3n2)cc1	–	–	–	–	–	–
O=S(=O)(Nc1cccnc1)c1cccc2cccnc12	–	–	–	–	·	–
CC(C)(C)c1ccc(O)c(/C=N\O)c1	·	·	·	·	–	·
CC(=O)NC1C(OCCOc2ccc(Cl)cc2Cl)OC(COC(C)=O)C(OC(C)=O)C1OC(C)=O (stereo not drawn)	·	·	·	·	–	·
CN(Cc1ccco1)c1nc(-c2ccoc2)nc2ccccc12	–	–	12.6µM	–	–	–
O=C(OCC1OC(OC(=O)c2cc(O)c(O)c(OC(=O)c3cc(O)c(O)c(O)c3)c2)[C@@H](OC(=O)c2cc(O)c(O)c(OC(=O)c3cc(O)c(O)c(O)c3)c2)C(OC(=O)c2cc(O)c(O)c(OC(=O)c3cc(O)c(O)c(O)c3)c2)C1OC(=O)c1cc(O)c(O)c(OC(=O)c2cc(O)c(O)c(O)c2)c1)c1cc(O)c(O)c(OC(=O)c2cc(O)c(O)c(O)c2)c1 (stereo partly drawn)	·	–[3.08 µM]	0.501µM	–	1.58µM	·
COCCNc1ncnc2ccc(-c3ccccc3OC)cc12	–	–	–	–	–	–
Clc1ccc([C@@H](c2ccccc2Cl)C(Cl)Cl)cc1	–	·	·	·	·	–
CN(C)c1ccc2nc3c(C(=O)O)cc(=O)c(O)c-3oc2c1	3.16µM	–[15.4 µM]	–[11.4 µM]	–[15.4 µM]	–[11.4 µM]	–
CCCn1c(NC(=O)c2ccccc2)nc2ccccc21	–	–	–	–	–	–
CCNC(=O)[C@@H]1O[C@@H](n2cnc3c(NCc4ccccc4)ncnc32)[C@@H](O)[C@H]1O	–	·	·	·	·	–
O=C(OC1CCCCC1)c1ccc2c(c1)C1C=CCC1C(C(=O)O)N2 (stereo not drawn)	20µM	?	25.1µM	?	?	–
Cc1ccc(S(=O)(=O)N[C@@H]2COC(=O)C/C=C\[C@H](C)COC(=O)N[C@@H](C)C(=O)C/C=C\[C@H]2C)cc1	·	–[15.4 µM]	–[11.4 µM]	–[15.4 µM]	·	·
Cc1ccc(CNC(=O)c2cccc(OCc3c(C)noc3C)c2)cc1	–	–	–	–	–	–
CC1=CCc2c(cc3oc(C)cc(=O)c3c2O)OC1	·	–[3.08 µM]	20µM	–	–	·
CC1CCC2C(C)(C)C3CC12CC[C@]3(C)O (stereo partly drawn)	·	–	?	–	–	·
Cc1nc(NCc2ccccc2)c2nc(-c3ccccc3)n(CC(C)(C)CN(C)C)c2n1	–	–	4µM	–	–	–
COc1ccc2[nH]cc(CCNc3cc(-c4cccnc4)ncn3)c2c1	–	–	20µM	–	?	–
CCCCN1CSC(=S)N(Cc2ccccc2)C1	–[11.4 µM]	–[15.4 µM]	?	–[15.4 µM]	–[11.4 µM]	–
COc1cc(CNc2ccc3[nH]c(=O)[nH]c3c2)ccc1OCC(=O)NC(C)(C)C	–	–	25µM	–	–	–
O=[N+]([O-])c1ccc(Cl)c(C2Nc3cccc4cccc(c34)N2)c1	·	·	·	·	12.6µM	·
O=c1oc2c(CN3CCCCCC3)c(O)ccc2cc1-c1nc2ccccc2[nH]1	–	32µM	–	–	–	–
O=C(Cn1cc2c(n1)CCCC2)N1CCCc2ccccc21	–	–	25.1µM	–	–	–
COc1cc(C(=O)NCc2ccc3c(c2)OCO3)ccc1OCc1c(C)noc1C	–	–	12.6µM	–	–	–
CCOc1ccc2nc(NC(=O)C(NS(=O)(=O)c3cccs3)C(C)C)sc2c1 (stereo not drawn)	–	–	–	–	–	–
CCCn1c(/N=C/c2ccccc2O)nc2ccccc21	·	·	·	·	–	·
